48 sequences from the supplement of paper PMC11417369 can be followed below.

± gives the standard deviation of the averaged measurements. The full ranking holds about 25,000 sequences; the median of “ln(normalized median fluorescence intensity)” is about 7.9, and the highest 2% start at about 11. What follows is part of a selection rich in the highest values, with near analogues and random picks from the rest.

The assay concerns PfAP2-I AP2 domain 3 (GST-tagged). The assay is described as follows: gcPBM binding intensity (ln(normalized median fluorescence intensity)); higher = stronger DNA binding. In outline:
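GST-tagged P. falciparum DNA-binding domains produced in E. coli were incubated for 1 h on an Agilent 4 × 180k array of primer-extended double-stranded 36-bp intergenic genomic probes with negative controls. Binding intensity is the highest Masliner-normalised natural-log median intensity across replicate spots of either probe orientation, with bound protein detected by Alexa488 anti-GST antibody at 488 nm.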
With “ATAAAGATTAACAAAGTGCATTTATATATATAATCT [GTGCAC_site9407]”, the “gcPBM binding intensity (ln)” value was 9.865 ± 0.092.

With “TATAAAAATAAGCACACACACAAATATATATTTATT [CACACA_site922]”, the “gcPBM binding intensity (ln)” value is 8.12 ± 0.25.

“TATATACGCAAACACACACACACATACACCCACATA [CACACA_site1724]”: the “gcPBM binding intensity (ln)” value worked out at 8.09 ± 0.31.

“TATTAATGATAAGAATATTTTATATGATACATGCAT [CACACA_negctrl_site923]”: the “gcPBM binding intensity (ln)” value amounted to 7.46 ± 0.68.

As to “TTTATTCCAGTATTCACACACGAATAACCACATAAC [CACACA_site5104]”, the “gcPBM binding intensity (ln)” value is 7.93 ± 0.42.

As for “TTTTTAAAATATTTAACACACAATTTTAATGCATAA [CACACA_site6036]”, the “gcPBM binding intensity (ln)” value is 8.8 ± 0.11.

On to “AAATTTATTATATATACATGCAATCATAAATAATGT [TGCATGCA_site539]”, for which the “gcPBM binding intensity (ln)” value was found to be 7.68 ± 0.48.

Turning to TTTTTTTGTTAAAAGGTGCTAATATATATAAGTGCT, the “gcPBM binding intensity (ln)” value worked out at 10.1 ± 0.45.

Turning to “ATGTCTATAATAAGAACACACATATATTTAATTTAA [CACACA_site7394]”, the “gcPBM binding intensity (ln)” value is 7.64 ± 0.44.

“TTAACGTAAAATATAGTGCATAGTATCATATTGATA [GTGCAC_site9527]”: the “gcPBM binding intensity (ln)” value was determined as 9.5 ± 0.099.

On to CAATATATTATATGGGTGCAAACCACATATAAATAA, for which the “gcPBM binding intensity (ln)” value is 10.1 ± 0.33.

Consider TCCTGCCTCTCTTTGGTGCGTTGTAACCCTCGAGGA, for which the “gcPBM binding intensity (ln)” value worked out at 10.3 ± 0.11.

“TCTTTTTTCATATTTTCACACATGTCTTTATATTTA [CACACA_site6025]”: the “gcPBM binding intensity (ln)” value stood at 8.28 ± 0.65.

On to “GAAATTTGTTATTGCACACAAATTTTTCTTTTTTTA [CACACA_site2339]”, for which the “gcPBM binding intensity (ln)” value came out at 10.14 ± 0.028.

In the case of “TATTATATAATAAAAATTATTATTATTTGTATAAAT [CACACA_negctrl_site195]”, the “gcPBM binding intensity (ln)” value came to 7.21 ± 0.42.

For “TTATTCATATTATCATGTACTTATATATATTGTCAT [XGTACX_site2231]”, the “gcPBM binding intensity (ln)” value was found to be 7.72 ± 0.55.

As to “AATAAATAGATAAGCACACAAGCATATAGACATATA [CACACA_site222]”, the “gcPBM binding intensity (ln)” value was 7.72 ± 0.49.

As for “TAATTTTCAATAATTTGTACATAATTTTTATAAATT [XGTACX_site8133]”, the “gcPBM binding intensity (ln)” value was 7.49 ± 0.3.

As to “ATTTTACATATTTGCACACATATATTTAAATACATA [CACACA_site4627]”, the “gcPBM binding intensity (ln)” value worked out at 9.85 ± 0.28.

For the sequence “ATATTTCTGTGTGGATGTACATTATTAGCAGGCTTT [XGTACX_site6496]”, the “gcPBM binding intensity (ln)” value is 8.12 ± 0.73.

On to “AATATGAAATATATTACACACATTTATATGTTGAAA [CACACA_site1427]”, for which the “gcPBM binding intensity (ln)” value worked out at 7.59 ± 0.39.

For the sequence “ATATGCATAAAAAGAGGTACACATAAAATATATATA [XGTACX_site5864]”, the “gcPBM binding intensity (ln)” value is 8.19 ± 0.64.

As to TAAATATATATATAAGTGCATTATATATATATATAA, the “gcPBM binding intensity (ln)” value is 11.2 ± 0.57.

Regarding “TATATATATTAAAAAGTGCATTATTCATATTATATA [GTGCAC_site9400]”, the “gcPBM binding intensity (ln)” value is 11.1 ± 0.73.

Consider TTATAAATAAAAAGAGTGCAATTATAAATATATATA, for which the “gcPBM binding intensity (ln)” value came to 10.1 ± 0.23.

Turning to TTTATACATACATTCGTGCACATACGTATAACATAT, the “gcPBM binding intensity (ln)” value was 11.2 ± 0.19.

For the sequence “GTTATAATTGAACTAGTGCATAAATATATTTTAATT [GTGCAC_site9851]”, the “gcPBM binding intensity (ln)” value was found to be 11.1 ± 0.45.

With TTTTTTGTTTGAATGGTGCATTTTGTAATTATATTT, the “gcPBM binding intensity (ln)” value stood at 10.3 ± 0.41.

Take TAATATATATATATGGTGCATTTAATTTATATATAA: the “gcPBM binding intensity (ln)” value was 11.2 ± 0.74.

ATGATATGCAATTTAGTGCATAACAAAATTGGTATA: the “gcPBM binding intensity (ln)” value is 10.9 ± 0.49.

Regarding “GTGCATAAATCATACACACACACATATATATATATA [CACACA_site2423]”, the “gcPBM binding intensity (ln)” value is 10.4 ± 0.67.

With TATATATATAAATGAATGCACTTTAGAAAAAAGTAC, the “gcPBM binding intensity (ln)” value came out at 10.2 ± 0.23.

Consider “TTGTTCTATATATATGCATGCACGTATGTTAAATTA [TGCATGCA_site659]”, for which the “gcPBM binding intensity (ln)” value came to 11.3 ± 0.23.

Consider “TTCAATAGTAAGTATACACACATATATATATATAAA [CACACA_site2687]”, for which the “gcPBM binding intensity (ln)” value is 7.82 ± 0.47.

As for CAGTTGTTAATTTGTGTGCACCAAATATTATACATA, the “gcPBM binding intensity (ln)” value is 11 ± 0.33.

Take “AAAATTTAATATAATGCACACATAAAAAAAAATTCA [CACACA_site8640]”: the “gcPBM binding intensity (ln)” value was determined as 10.9 ± 0.92.

Regarding “AAATAAAATAATAAAACATGCAAAAATAATGATTTA [TGCATGCA_site415]”, the “gcPBM binding intensity (ln)” value is 7.71 ± 0.76.

With AGGTAAAAATGGTAAGTGCATTAATGATAAAAAATG, the “gcPBM binding intensity (ln)” value was 11.1 ± 0.18.

“TTAAAAAAATATAATACACACCAAAAATATGCACAT [CACACA_site5209]”: the “gcPBM binding intensity (ln)” value stood at 9.6 ± 0.43.

On to “TTTTACAAAATAAAAATATAGAATACGGTAAATTAT [GTGCAC_negctrl_site40]”, for which the “gcPBM binding intensity (ln)” value stood at 7.87 ± 0.73.

Turning to “AAAATTATAATAATATGTACTTAAAAAATTTATATA [XGTACX_site632]”, the “gcPBM binding intensity (ln)” value was 7.54 ± 0.2.

As for “TTGCATTAATTTATGTGTACATATAAATTTTTATTT [XGTACX_site3060]”, the “gcPBM binding intensity (ln)” value was determined as 8.21 ± 0.15.

For “TGCTATATAATATGAGCACACATAAGATTTGGTGTT [CACACA_site8148]”, the “gcPBM binding intensity (ln)” value was found to be 8.05 ± 0.6.

Turning to “AAATGTGCATTATGTTGTACAGTCGAAATTTTTTTT [XGTACX_site3812]”, the “gcPBM binding intensity (ln)” value worked out at 11.1 ± 0.62.

For “AAAAATAGGAACCAATATCCAACGTGACTTTATAAT [CACACA_negctrl_site1011]”, the “gcPBM binding intensity (ln)” value turned out to be 7.68 ± 0.81.

Take “TCTTATATTATATTGTGTATTAAAATTTAACTTCAA [TGCATGCA_negctrl_site565]”: the “gcPBM binding intensity (ln)” value stood at 7.83 ± 0.58.

In the case of “TGAAATAAATAATGCACACTCTACAGATATACGTAT [CACACA_site5270]”, the “gcPBM binding intensity (ln)” value is 11.1 ± 0.66.

As for “ATATAAATACGGTGTGCACACACATAATATATATAT [CACACA_site2271]”, the “gcPBM binding intensity (ln)” value amounted to 9.52 ± 0.26.
